UGM FP inh: blocks M. tuberculosis UGM enzyme; hit rate 0.06% among 320,000; purified UGM, fluorescence polarization probe displacement; inhibition, % at 10 µM; in the data active = inhibition above about 10%, passing the limit was not always enough
CCHF vOTU inh: CCHFV vOTU protease inhibition. Pep-AMC fluorescence. inhibition, % at 11.5 µM. hit rate 0.55% among 370,000; in the data active = inhibition above about 30%; also: 0% = vehicle wells with enzyme and 100% = no enzyme wells
RecA splice inh: inhibitors of M. tuberculosis RecA intein splicing. P9WHJ3. cell-free RecA intein splicing, fluorescence. inhibition, % (concentration not given with the values). hit rate 0.75% among 290,000. AID 2221; in the data active = inhibition above about 30%;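 also: 0% = vehicle wells and 100% = reference inhibitor control wells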
Target sequence (P9WHJ3 whole entry, looked up, canonical isoform): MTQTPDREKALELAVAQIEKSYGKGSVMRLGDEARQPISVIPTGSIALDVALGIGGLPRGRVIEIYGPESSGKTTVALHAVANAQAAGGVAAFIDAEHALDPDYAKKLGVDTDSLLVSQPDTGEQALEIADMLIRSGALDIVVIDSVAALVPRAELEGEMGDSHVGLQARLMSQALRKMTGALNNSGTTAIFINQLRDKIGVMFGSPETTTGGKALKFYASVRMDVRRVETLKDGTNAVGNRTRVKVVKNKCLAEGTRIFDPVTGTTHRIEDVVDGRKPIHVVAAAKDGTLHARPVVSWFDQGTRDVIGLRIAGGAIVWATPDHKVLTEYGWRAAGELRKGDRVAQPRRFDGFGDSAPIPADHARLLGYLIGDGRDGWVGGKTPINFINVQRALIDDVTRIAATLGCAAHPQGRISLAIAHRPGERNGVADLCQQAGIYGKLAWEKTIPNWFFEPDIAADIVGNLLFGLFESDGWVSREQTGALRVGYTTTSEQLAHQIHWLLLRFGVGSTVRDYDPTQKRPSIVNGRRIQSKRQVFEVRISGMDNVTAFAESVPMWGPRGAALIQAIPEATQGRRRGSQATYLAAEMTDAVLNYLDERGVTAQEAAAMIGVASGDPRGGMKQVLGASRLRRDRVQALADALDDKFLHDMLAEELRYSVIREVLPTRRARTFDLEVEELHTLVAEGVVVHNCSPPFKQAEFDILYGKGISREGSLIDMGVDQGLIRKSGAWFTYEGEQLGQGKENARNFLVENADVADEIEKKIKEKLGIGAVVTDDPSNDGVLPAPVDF
Rv3671c protease: inhibitors of M. tuberculosis serine protease Rv3671c. P9WHR9. inhibition, % at 5.96 µM. hit rate 0.048% among 320,000. AID 2606; in the data active = inhibition above about 38%;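 also: extracellular domain of Rv3671c used as enzyme; 0% = enzyme with DMSO and 100% = no enzyme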
Mtb betalactam: beta-lactam sensitization of Mtb H37Rv; M. tuberculosis H37Rv growth with meropenem, percent inhibition; inhibition, % at 25 µM; hit rate 0.27% among 330,000; call rule not given here;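 also: growth measured after seven days incubation then overnight dye step; 0% = bacteria only wells and 100% = bacteria with antibiotic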
Numbers without * were called inactive; i = inactive; nt = not tested or not shown. Most compounds without a hit are left out; they make up all but 1.2% or so of the library.

SMILES	UGM FP inh	CCHF vOTU inh	RecA splice inh	Rv3671c protease	Mtb betalactam
Fc1ccc(-[n+]2nc(Nc3ccccc3)sc2-c2c(Cl)cccc2Cl)cc1	0	14	13	-3	69
Cn1c(=O)c2[nH]c(SCC(=O)NCCc3cccc(F)c3)nc2n(C)c1=O	nt	-6	nt	nt	nt
Cc1cccc(N2CC(C(=O)OCC(=O)c3ccc(OC(=O)c4cccs4)cc3)CC2=O)c1C (stereo unspecified)	0	2	36*	-4	1
CC(C)(C)c1cc(C(=O)CCN2CCOCC2)cc(C(C)(C)C)c1O	4	9	30*	-5	67
CCOC(=O)C1=C(Cc2ccc(F)cc2)C(=O)c2ccccc2C1=O	-7	71*	8	-40	23
Cc1ccsc1C1C(C#N)=C(N)Oc2n[nH]c(C)c21 (stereo unspecified)	-2	7	15	0	-3
Cc1ccc(-n2c(SCC(=O)Nc3ccccc3-c3ccccc3)nnc2-c2ccco2)cc1	nt	6	nt	nt	nt
CC(C)C[C@H]1COc2cccc(F)c2S(=O)(=O)N1Cc1cn(CCC2OCCO2)nn1	nt	-9	nt	nt	nt
COc1ccc(-n2c(C)ccc2-c2ccccc2)cn1	58*	12	3	-7	-2
CCOc1cc(C2CC(=O)N3CN(C4CCCCC4)CSC3=C2C#N)ccc1O (stereo unspecified)	-3	12	3	-31	2
Cc1cccc(Cn2c(N3CCCCC3C)nc3c2c(=O)[nH]c(=O)n3C)c1 (stereo unspecified)	2	30*	0	-6	3
CCCC(=O)Nc1ccc(Cc2ccc(NC(=O)CCC)c(C(=O)O)c2)cc1C(=O)O	11*	13	-5	-5	-3
COc1ccc(N2C(=O)c3cccc4cccc(c34)C2=O)cc1	3	11	-1	-3	-6
N#Cc1cccc(Cn2ccc3ccc(-c4ccc5ccn(Cc6cccc(C#N)c6)c5c4)cc32)c1	nt	1	nt	nt	nt
C[C@H](O)[C@@H]1CN2CCc3ccc(N4CCOCC4)cc3[C@@H]2C[C@@H]1N(C)CC1CCCCC1	nt	-4	nt	nt	nt
CN1C(=O)CC(N2CCC(C(N)=O)(N3CCCCC3)CC2)C1=O (stereo unspecified)	-1	0	-1	0	-4
COc1cc(C(=O)NS(=O)(=O)c2ccccc2C)ccc1Cc1cn(C)c2ccc(NC(=O)OC3CCCC3)cc12	-2	nt	38*	-69	4
CN(C)c1ccc(NC(=O)C2C3C=CC(C3)C2C(=O)O)cc1 (stereo unspecified)	-3	78*	0	nt	5
Cc1noc(C)c1CSCC(=O)Oc1ccc(N(C)S(=O)(=O)c2ccc(Cl)cc2)cc1	-1	21	40*	-4	0
COc1ccc(N=Cc2c(O)n(-c3cccc(C)n3)c(=O)c3ccccc23)c(OC)c1	20*	-7	-3	3	6
C/C(C=NNC(=O)CSc1nnc(-c2ccccc2)n1-c1ccc(C)cc1)=C\c1ccco1	nt	5	nt	nt	nt
Cc1ccc(-c2csc(NC(=O)CSC3=NCCS3)n2)cc1	0	-5	58*	-19	99
CC(=NNC(=O)CSc1nnc(-c2ccc(C(C)(C)C)cc2)n1-c1ccccc1)c1cccc2ccccc12	nt	13	nt	nt	nt
Cc1ccc(C=C2C(Cl)=C(Cl)C(Cl)=C2Cl)cc1	-3	nt	31*	4	99
Brc1ccc(Cn2c(-c3ccc(Br)o3)nc3ccccc32)o1	nt	3	30*	nt	nt
SMILES	UGM FP inh	CCHF vOTU inh	RecA splice inh	Rv3671c protease	Mtb betalactam
O=C(Nc1ccc(F)cc1)c1nn(-c2ccccc2)c(=O)cc1Cl	nt	13	31*	nt	nt
CC(=O)Nc1ccc(-c2nc3cc(Cl)ccc3o2)cc1	2	-7	2	-11	-11
Cc1ccc(NC2=C/C(=N/S(=O)(=O)c3cccs3)c3ccccc3C2=O)cc1C	0	1	9	-1	3
CCC(C)CNC(=O)CN1C(=O)C2CCCCN2C(=O)c2ccccc21 (stereo unspecified)	nt	-7	nt	nt	nt
COc1ccc(OC)c(CN2C(=O)COc3ccccc3C2c2nnnn2C2CCCC2)c1 (stereo unspecified)	nt	-5	nt	nt	nt
COc1ccc(-c2oc(NC(=O)CSc3ncn[nH]3)c(C#N)c2-c2ccc(OC)cc2)cc1	0	nt	18	14	-3
CC(=O)c1ccc(NC(=O)NC2CCCCN(Cc3cccc(Cl)c3)C2=O)cc1 (stereo unspecified)	nt	29	nt	nt	nt
COc1ccc(NC(=O)C2=CC(c3ccco3)=NS(=O)(=O)N2C)cc1OC	-4	17	3	-3	3
Cc1ccc(C)c(-n2nnnc2Sc2nnnn2-c2ccccc2)c1	-4	5	71*	3	29
